Laboratory results taken from PubChem BioAssay (NCATS).
Inconclusive results are not listed. A call without a number means that no potency is given here. Active and inactive are the calls of the source. The call rests on the fitted dose curve; in most records, active means well fitted cell-killing curve with a large enough effect; inconclusive means small, poorly fitted or top-dose-only effect, or effect the other way; inactive means flat fitted curve, though single readings scatter. Numbered stars: 1 amine (or outer) side, 2 acyl side, 3 side chain; on linkers, the order of the positions; unused ones are H or OH. Bridge positions count the residues as written; N and C are the ends. Square brackets hold non-standard residues; d marks the D form. Peptide text beside a SMILES is read from it. I, II: the chains in the order shown. Actinocin(9to1) = Cc1c2oc3c(C)ccc(C(=O)[*:1])c3nc-2c(C(=O)[*:2])c(N)c1=O; NMeV = CN[C@H](C(=O)O)C(C)C; Sar = CNCC(=O)O
Potency means the concentration at half of the fitted maximal effect.

Assay: S16 Schwann cell viability assay (CellTiter-Glo assay) (AID 624031); further: nearly all actives have a fitted effect of over 70% in size
Settings: S16 rat Schwann cells viability, 24 h; series mostly up to 57.5 µM
Text: Charcot-Marie-Tooth-Association [CMTA]
National Center for Advancing Translational Sciences [NCATS]
Charcot-Marie-Tooth (CMT) disease was first characterized by Jean-Martin Charcot and Pierre Marie in France and, independently, by Howard Henry Tooth in England in 1886. CMT is one of the most common inherited neurological diseases, affecting approximately 1 in 2,500 Americans. […] The most prevalent type of CMT is known as CMT1A and caused by a duplication of the PMP22 gene which leads to over-expression of this protein. PMP22 is a glycosylated intrinsic membrane protein accounting for 2-5% of the myelin protein content, and its over-expression results in demyelination and subsequently axonal loss.
A pair of cellular transcription-based assays was developed in the S16 rat Schwann cell lines (Hai, M., et al., 2002) stably transfected with orthogonal reporters - firefly luciferase (Fluc) and beta-lactamase (beta-Lac) - whose expression is driven by an intronic regulatory element of the PMP22 gene (Jones, E.A., et al., 2011) to recapitulate endogenous expression of PMP22. A comprehensive library of approved drugs, the NCGC Pharmaceutical Collection (Huang, R., et al., 2011), was screened in the cross-validating platform of the orthogonal reporter assays to identify drug modulators inhibitory towards PMP22 expression.
A set of counter-screens was devised to address non-specific activity of the library. An ATP-dependent CellTiter-Glo assay (developed by Promega Corp) was utilized to control cell viability. In addition, biochemical Fluc enzyme assay was performed to assess direct inhibition of the Fluc enzymatic activity.
Hai, M., Muja, N., DeVries, G.H., Quarles, R.H. and Patel, P.I. Comparative analysis of Schwann cell lines as model systems for myelin gene transcription studies. J Neurosci Res, 2002. 69(4): pp 497-508
Huang, R., Southall, N., Wang, Y., Yasgar A., Shinn P., Jadhav, A. , Nguyen, D.-T. and Austin, C.P., The NCGC pharmaceutical collection: a comprehensive resource of clinically approved drugs enabling repurposing and chemical genomics. Sci Transl Med, 2011. 3(80): p. 80ps16.
Native S16 cells were seeded in white solid-bottom 1536 well plates at between 500-750 cells/6uL in DMEM medium containing 10% FBS, w/o phenol red. After overnight incubation at 37 degree Celsius/5% C02, 23 nL of compounds or DMSO were delivered to each well using a pin tool, followed by 24h-incubation at 37 degree Celsius/5% C02. Then one volume of CellTiter-Glo assay reagent (Promega) was added to each well for cell viability measured by a ViewLux plate reader (PerkinElmer). The % activity was determined by normalizing to the average readings from wells containing no cells relative to DMSO-treated cells (0% Activity). The concentration-effect curves were then classified based on curve quality (r2), response magnitude and degree of measured activity.
For `CC[N+](CC)(CCNC(=O)C(=O)NCC[N+](CC)(CC)Cc1ccccc1Cl)Cc1ccccc1Cl`, the Potency was “inactive”. In the case of `Cc1c(F)c(N2CCNC(C)C2)cc2c1c(=O)c(C(=O)O)cn2C1CC1` (stereo not given), the Potency is reported as “inactive”. For `CC(=O)OCC(=O)NCCCOc1cccc(CN2CCCCC2)c1`, the Potency was “inactive”. With `Cc1c2oc3c(C)ccc(C(=O)N[C@@H]4C(=O)N[C@H](C(C)C)C(=O)N5CCC[C@H]5C(=O)N(C)CC(=O)N(C)[C@@H](C(C)C)C(=O)O[C@@H]4C)c3nc-2c(C(=O)N[C@@H]2C(=O)N[C@H](C(C)C)C(=O)N3CCC[C@H]3C(=O)N(C)CC(=O)N(C)[C@@H](C(C)C)C(=O)O[C@@H]2C)c(N)c1=O` (I: T[dV]P[Sar][NMeV] / II: T[dV]P[Sar][NMeV]; ester I:1-I:C, II:1-II:C; linker I:N-II:N via Actinocin(9to1)) the Potency was “inactive”. In the case of `C[C@]12CCC(=O)C=C1CC[C@H]1[C@@H]3CC[C@](O)(C(=O)CO)[C@@]3(C)C[C@H](O)[C@@]12F`, the Potency is reported as “inactive”. In the case of `CC(C)NC[C@@H](O)COc1cccc2ccccc12`, the Potency is reported as “inactive”. For `CCCCCC=CCC=CCCCCCCCC(=O)OCC`, the Potency was “inactive”. For `CC(=O)Oc1ccc(C(c2ccc(OC(C)=O)cc2)c2ccccn2)cc1`, the Potency was “inactive”. For `CCOC(=O)OC(C)OC1=C(C(=O)Nc2ccccn2)N(C)S(=O)(=O)c2ccccc21` (stereo not given), the Potency was “inactive”. In the case of `O=C(Nc1ccc(Cl)c(Cl)c1)C1CC1`, the Potency is reported as “inactive”. With `Cc1ccnc(NS(=O)(=O)c2ccc(N)cc2)n1` the Potency was “inactive”. With `CC(O)C(=O)O` (stereo not given) the Potency was “inactive”. With `CC/C(=C(/CC)c1ccc(O)cc1)c1ccc(O)cc1` the Potency was “inactive”. In the case of `NCCCC[C@H](N[C@@H](CCc1ccccc1)C(=O)O)C(=O)N1CCC[C@H]1C(=O)O`, the Potency is reported as “inactive”. For `CC(=O)Nc1c(I)cc(I)c(C(=O)O)c1I`, the Potency was “inactive”. For `CCN(CC)CCOC(=O)C(c1ccccc1)C1CCCCC1` (stereo not given), the Potency was “inactive”. In the case of `COc1cc(NS(C)(=O)=O)ccc1Nc1c2ccccc2nc2ccccc12`, the Potency is reported as 32.2 µM (active). With `c1ccc(CNCCNCc2ccccc2)cc1` the Potency was “inactive”. In the case of `C=C(CC)C(=O)c1ccc(OCC(=O)O)c(Cl)c1Cl`, the Potency is reported as “inactive”. In the case of `CCOc1ccc2nc3cc(N)ccc3c(N)c2c1`, the Potency is reported as 12.8 µM (active). With `C#C[C@]1(OC(C)=O)CC[C@H]2[C@@H]3CCC4=C[C@@H](OC(C)=O)CC[C@@H]4[C@H]3CC[C@@]21C` the Potency was “inactive”. With `C[C@H]1C[C@H]2[C@@H]3CCC4=CC(=O)C=C[C@]4(C)[C@@]3(Cl)[C@@H](O)C[C@]2(C)[C@@]1(O)C(=O)CO` the Potency was “inactive”. In the case of `COc1cc(OC)cc(OC)c1`, the Potency is reported as “inactive”. With `CN1C2CCC1CC(OC(=O)c1c[nH]c3ccccc13)C2` (stereo not given) the Potency was “inactive”. In the case of `Nc1ccc(/C=C/c2ccc(N)cc2S(=O)(=O)O)c(S(=O)(=O)O)c1`, the Potency is reported as “inactive”. For `C[C@@H]1C[C@H]2[C@@H]3CCC4=CC(=O)C=C[C@]4(C)[C@@]3(F)[C@@H](O)C[C@]2(C)[C@H]1C(=O)CO`, the Potency was “inactive”. In the case of `NCCc1ccn[nH]1`, the Potency is reported as “inactive”. For `O=C(CCCN1CCC(O)(c2ccc(Br)cc2)CC1)c1ccc(F)cc1`, the Potency was “inactive”. With `Nc1ccc(C(=O)Nc2ccccc2N)cc1` the Potency was “inactive”. For `CCCN1CCCC[C@H]1C(=O)Nc1c(C)cccc1C`, the Potency was “inactive”. In the case of `COC1=CC(=O)C[C@@H](C)[C@]12Oc1c(Cl)c(OC)cc(OC)c1C2=O`, the Potency is reported as “inactive”. In the case of `C[C@]12CC[C@@H]3c4ccc(O)cc4CC[C@H]3[C@@H]1CC[C@@H]2O`, the Potency is reported as “inactive”. In the case of `Nc1cc(Cl)c(NC2=NCCN2)c(Cl)c1`, the Potency is reported as “inactive”. For `N[C@@H](Cc1cnc[nH]1)C(=O)O`, the Potency was “inactive”. With `O=C1[C@H]2CCCC[C@H]2C(=O)N1CCCCN1CCN(c2nsc3ccccc23)CC1` the Potency was 32.2 µM (active). In the case of `CN=C(NC#N)NCCSCc1csc(N=C(N)N)n1`, the Potency is reported as “inactive”. In the case of `CCOc1ccc(Cc2nccc3cc(OCC)c(OCC)cc23)cc1OCC`, the Potency is reported as “inactive”. With `O=C(COc1ccc(Cl)cc1)N1CCN(Cc2ccc3c(c2)OCO3)CC1` the Potency was “inactive”. For `O=S1(=O)c2cccc3cccc(c23)N1CCCN1CCN(c2ccc(F)cc2)CC1`, the Potency was “inactive”. In the case of `Cc1cccn2c(=O)c(-c3nnn[nH]3)cnc12`, the Potency is reported as “inactive”.
